HT1080 IDH1KD tx: qHTS for induction of synthetic lethality in tumor cells producing 2HG: qHTS for the HT-1080-IDH1KD cell line; HT-1080 IDH1 knockdown viability, ATP luminescence, 48 h; AID 686971, 2013; 360,000 compounds, 2% hits; Potency, µM (doses to about 46.1 µM), for the others: top-dose activity, negative = toxicity, actives largely listed as cytotoxic;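 further: 0% = DMSO wells and -100% = cell-free medium wells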
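Luminescent ATP read-out (CellTiter-Glo, 10 min at room temperature) after 48 h compound exposure at 37 °C gave viability of IDH1-knockdown HT-1080 cells. Activity was normalised to DMSO and cell-free wells, then fitted as concentration-response curves.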
ATXN2 expr inh: Primary qHTS for Inhibitors of ATXN expression. HEK-293 ATXN2-luciferase reporter, luminescence, 24 h. Potency, µM (highest dose often 57 µM), for inactives: at the top dose activity change, negative = inhibition, hits mostly inhibitors. 360,000 compounds, 0.72% hits. AID 1745845, 2022; further: on the % scale 0 is the no-effect control and ±100 the full control effect; nearly all actives have a fitted effect of over 55% in size
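qHTS (up to 57 uM final) was run with 24 h compound exposure of reporter cells at 37 °C. Each well was multiplexed: SteadyGlo luminescence measured ATXN2-luciferase expression after a fluorogenic Gly-Phe-AFC viability readout (25 uM final).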
TGFb inhibitor: qHTS for Inhibitors of TGF-b; HepG2 CAGA-GFP TGF-b/SMAD3 reporter, GFP fluorescence, 18 h; TGF-beta stimulated, 500 pg/mL final; Potency, µM (titrated, usually from 46.1 µM), without a hit: at the top dose activity, negative = inhibition, hits mostly inhibitors; 410,000 compounds, 1.2% hits; AID 588855, 2011; further: on the % scale 0 is the no-effect control and ±100 the full control effect; nearly all actives have a fitted effect of over 65% in size
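Cell-based qHTS in HEPG2 carrying a CAGA-GFP Smad reporter; compounds added before 500 pg/mL final TGF-beta, 18 h incubation at 37 degrees C, GFP fluorescence quantified per cell by imaging cytometry.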
ATXN viability: Viability Counterscreen for Primary qHTS for Inhibitors of ATXN expression | S2 cells (HEK-293 line with an ATXN2-luciferase reporter) viability, CellTiter-Fluor protease fluorescence, 24 h | 400,000 compounds, 0.49% hits | AID 651635, 2014 | Potency, µM (series often up to 56.7 µM), usual class: cytotoxic; further: nearly all actives have a fitted effect of over 40% in size
HT1080NT lethal: qHTS for induction of synthetic lethality in tumor cells producing 2HG: qHTS for the HT-1080-NT fibrosarcoma cell line; HT-1080-NT fibrosarcoma viability, CellTiter-Glo ATP luminescence, 48 h; Potency, µM (top dose mostly 46.1 µM), without a hit: at the highest dose activity, negative = less viability, usual class: cytotoxic; 360,000 compounds, 1.6% hits;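 further: NT is the 2HG producing partner of a matched IDH1 knockdown line; 0% = DMSO-treated cells and -100% = media-only wells without cells; nearly all actives have a fitted effect of over 55% in size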
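Toxicity toward the 2HG-producing NT line was scored as %Activity, normalised to DMSO and no-cell wells, from CellTiter-Glo luminescence after 48 hours' treatment.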
HepG2 viability: qHTS for Inhibitors of TGF-b: Cytotox Counterscreen | Potency, µM (doses to about 46.1 µM), inactives show at the top dose activity change, negative = cytotoxicity, actives largely listed as cytotoxic | AID 588856, 2011 | 410,000 compounds, 0.76% hits | HepG2 CAGA-GFP viability, ATP luminescence, 18 h
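HepG2 CAGA-GFP cells (1000/well, DMEM with 1% FBS) received compound, then TGF-beta at 500 pg/mL final, and were incubated 18 hours at 37 degrees C. Viability was read by CellTiter-Glo luminescence. Media-only wells were set as complete cell-killing and DMSO as no toxicity.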
* hit, by the source's call; i = inactive; ? = inconclusive; . = not tested or not shown; ! = a repeat was not active; [ ] = remark or other dose. In the library only some 3.8% were active in any assay of this set; here they are far more common. The call rests on the fitted dose curve; in most records, active means well fitted curve in the direction sought with a large enough effect; inconclusive means small, poorly fitted or top-dose-only effect, or another doubt; inactive means no such curve, though single readings can be large; an effect the other way counts as inactive or inconclusive. Potency means the concentration at half of the fitted maximal effect.

SMILES	HT1080 IDH1KD tx	ATXN2 expr inh	TGFb inhibitor	ATXN viability	HT1080NT lethal	HepG2 viability
CCOC(=O)N1CCC(n2c(=O)[nH]c3cc(Cl)ccc32)CC1	.	?	.	i	.	.
CCC(=O)OCC(=O)N=c1sccn1Cc1ccc(C)cc1	1%	14%	-1%	i	0%	-5%
COCCc1ccccn1	.	17%	.	i	.	.
Clc1ccc2nc(-c3ccc(Br)o3)c(Nc3ccc4c(c3)OCCO4)n2c1	.	15%	-6%	i	.	-26%
O=C(N/N=C/c1ccc([N+](=O)[O-])o1)c1ccc2c(c1)OCO2	?	10µM*	16µM*	i	?	11µM*
O=C(Cc1ccc(OCc2ccccc2)cc1)NO	.	.	9%	.	.	-7%
CC(=O)c1ccc(-c2cnc3c(NC=O)cc(-c4ccc(C(=O)NC5CC5)cc4)cn23)cc1	7.3µM*	?	?	?	15µM*	5%
COc1ccccc1C(=O)Oc1c(Sc2ccccc2)c(C)nn1-c1ccccc1	.	?	?	11µM*	.	-94%
C/C=C(\C)C(=O)OC(C)(C)[C@@H]1Cc2cc3ccc(=O)oc3cc2O1	1%	-23%	6.3µM*	i	-5%	-32%
O=C(Nc1ccc(Cl)cn1)c1cccc2ccccc12	12µM*	.	0%	i	?	2%
O=C(Nc1ccc(Cl)c(C(F)(F)F)c1)C1Cc2c(-c3ccccc3)ccnc2O1 (stereo not drawn)	?	-25%	14µM*	?	?	11µM*
CCOc1ccc(-c2cn(-c3ccccc3OC)c(=S)[nH]2)cc1	26µM*	-5%	0%	?	?	5%
Cc1cc(C(=O)CCl)c(C)n1-c1c(C)n(C)n(-c2ccccc2)c1=O	?	11%	?	?	23µM*	-48%
CCOC(=O)N1CCN(S(=O)(=O)c2ccc(C(=O)Nc3sc4c(c3C(=O)OC)CCN(C)C4)cc2)CC1	?	?	0%	?	18µM*	-54%
CCC(OC(=O)c1ccc(S(C)(=O)=O)c([N+](=O)[O-])c1)C(=O)NC1C2CC3CC(C2)CC1C3 (stereo not drawn)	.	?	4.5µM*	6.3µM*	.	5.6µM*
O=C1[C@H]2[C@H](C=CC[C@H]2C(=O)N2CCN(c3ccccc3)CC2)CCN1Cc1ccc(Cl)c(Cl)c1	-5%	?	10µM*!	?	0%	-13%
COc1cc(NC(=O)Cn2ccc3ccccc3c2=O)cc(OC)c1OC	.	-8%	-1%	i	.	-9%
CC1CC=CC2C1C(=O)N(Cc1ccccc1)C2c1ccc2ccccc2c1 (stereo not drawn)	.	.	11µM*	.	.	-75%
Cc1cc(C)n2nc(CNC(=O)c3cccc(N(C)C)c3)nc2n1	.	23%	3%	i	.	-7%
FC(F)(F)c1ccc(Cl)c(Nc2nnc(-c3ccncc3)s2)c1	17%	8%	4%	i	13%	-12%
CCC(C)Sc1ccc(-c2nc3ccc(C)cn3c2NC2CCCCC2)cc1 (stereo not drawn)	.	-16%	1%	?	.	-26%
CC(=O)Nc1ccc(-c2csc(Nc3ccc(S(N)(=O)=O)cc3)n2)cc1	2%	-6%	6%	i	-9%	-16%
Cc1ccccc1OCC(=O)NC(=S)Nc1ccc2c3c(cccc13)CC2	-2%	-34%	0%	i	9%	13µM*
CCOc1ccc(CCNC(=O)CSc2nc3ccccc3nc2Cc2ccc(C)cc2)cc1OCC	.	3%	22%	i	.	13%
CCC1CCc2c(c3ccccc3[nH]c2=O)O1 (stereo not drawn)	-5%	0%	3%	i	1%	-1%
SMILES	HT1080 IDH1KD tx	ATXN2 expr inh	TGFb inhibitor	ATXN viability	HT1080NT lethal	HepG2 viability
CC(=O)Nc1ccc(S(=O)(=O)N2CCCc3ccccc32)cc1	7.1µM*	-25%	?	i	8.9µM*	-1%
Cn1cnc([N+](=O)[O-])c1S(=O)(=O)c1cccc(Cl)c1	?	?	?	.	?	-107%
O=C(NCCc1csc(-c2ccc(F)cc2)n1)c1cccc(F)c1	.	28µM*	?	?	.	-36%
CC(=O)N1CCCc2cc(S(=O)(=O)N3CCN(c4ccc(F)cc4)CC3)ccc21	.	-18%	?	i	.	-11%
COc1ccc(CCNc2ncnc3sc(C(=O)N(C)C)c(C)c23)cc1OC	.	.	.	i	.	.
CCOc1ccc(NC(=O)c2cc3cc(C)ccc3n2C)cc1	.	6%	14%	?	.	-73%
Cc1noc(-c2ccc(NCc3ccccc3)c([N+](=O)[O-])c2)n1	.	8%	-10%	i	.	-6%
Cc1ccc2nccnc2c1	.	.	8.9µM*	.	.	5.6µM*
CC(=O)Nc1cc2cc(NS(=O)(=O)c3ccc(Cl)cc3)ccc2oc1=O	-8%	0%	4%	i	0%	0.2µM*
CC(C)(C)c1ccc(C(=O)N2CCNCC2)cc1	-4%	3%	-7%	i	-3%	-23%
CC(=O)NC1=NN(C(C)=O)C(C)(c2ccco2)S1 (stereo not drawn)	23µM*	-1%	5%	i	?	2%
Cc1ccc(Cn2c(C)c3cnn(CC(=O)NCCc4ccc(Cl)cc4)c(=O)c3c2C)cc1	.	.	8%	.	.	0%
CC(C)(C)OC(=O)[C@H](Cc1ccccc1)NC(=O)c1[nH]cnc1C(=O)Nc1ccc(Cl)cc1	?	?	?	.	?	16µM*
NCCNc1cc(N2CCCC2)ccc1[N+](=O)[O-]	-4%	-33%	-17%	?	0%	-6%

Screening results deposited in PubChem by National Center for Advancing Translational Sciences (NCATS).
